Source: PubChem (several laboratories)
Sampled rows, rich in hits. Any-hit rate of the full collection: about 4.7%.
GDH-TPI inh: GDH-TPI coupled enzyme inhibition counter-screen | inhibition, % at 4.8 µM | GDH-TPI coupled enzyme counterscreen, NADH absorbance | AID 588335 | actives 1.2% (n = 360,000);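 note: 0% = DMSO wells and 100% = wells lacking the enzyme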
CCHF vOTU inh-1: blocks the CCHF virus ovarian tumor domain protease | CCHFV vOTU protease, Pep-AMC fluorescence | inhibition, % at 11.5 µM | actives 0.55% (n = 370,000) | AID 651958; note: 0% = vehicle wells with enzyme and 100% = no enzyme wells
RecA splice inh: inhibitors of M. tuberculosis RecA intein splicing. P9WHJ3. actives 0.75% (n = 290,000). inhibition, % (concentration not given with the values). cell-free RecA intein splicing, fluorescence; in the data active = inhibition above about 30%;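 note: 0% = vehicle wells and 100% = reference inhibitor control wells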
DUSP3 inh: blocks human VHR1 dual specificity phosphatase; recombinant VHR phosphatase, pNPP absorbance; actives 0.52% (n = 290,000); inhibition, % at 13.3 µM; in the data active = inhibition above about 50%
Target sequence (P51452 whole entry, looked up): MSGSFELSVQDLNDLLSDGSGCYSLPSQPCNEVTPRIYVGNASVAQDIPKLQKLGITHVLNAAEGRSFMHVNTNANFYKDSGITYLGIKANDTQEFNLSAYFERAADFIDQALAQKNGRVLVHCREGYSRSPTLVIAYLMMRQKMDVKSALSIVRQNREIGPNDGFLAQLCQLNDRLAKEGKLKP
SARS 3CLpro inh: SARS-CoV 3CLpro protease inhibition | recombinant SARS-CoV 3CLpro, quenched FRET peptide cleavage | inhibition, % at 6 µM | actives 0.14% (n = 290,000) | P0C6X7 | AID 1706; in the data active = inhibition above about 12%
FBA Mtb inh: Mtb fructose-bisphosphate aldolase inhibition | AID 588726 | actives 2.3% (n = 360,000) | purified M. tuberculosis FBA, fluorescence read-out | inhibition, % at 1 µM | P9WQA3; in the data active = inhibition above about 27%;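 note: 0% = vehicle and 100% = reference inhibitor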
Target sequence (P9WQA3 whole entry, looked up): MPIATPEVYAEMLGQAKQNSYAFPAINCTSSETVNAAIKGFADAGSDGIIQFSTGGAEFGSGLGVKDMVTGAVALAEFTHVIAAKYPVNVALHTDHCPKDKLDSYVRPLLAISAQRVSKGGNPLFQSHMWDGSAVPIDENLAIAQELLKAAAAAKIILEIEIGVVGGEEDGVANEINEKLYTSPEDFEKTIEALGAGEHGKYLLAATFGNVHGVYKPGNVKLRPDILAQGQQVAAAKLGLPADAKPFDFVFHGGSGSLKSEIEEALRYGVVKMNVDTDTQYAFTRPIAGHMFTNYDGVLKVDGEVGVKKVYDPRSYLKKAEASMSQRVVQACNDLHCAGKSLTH
CCHF vOTU inh-2: CCHFV vOTU protease inhibition, confirmation; shares compounds with CCHF vOTU inh-1; Recombinant CCHFV vOTU, Pep-AMC fluorescence; actives 17% (n = 1,900); inhibition, % at 11.5 µM
* hit, by the source's call; · = no result given. Cut-off read from the data, not from the text of the source, unless noted: active = inhibition above about 30%; inactive = the rest.

SMILES | GDH-TPI inh | CCHF vOTU inh-1 | RecA splice inh | DUSP3 inh | SARS 3CLpro inh | FBA Mtb inh | CCHF vOTU inh-2
Cc1ccc(F)c(S(=O)(=O)NC(=O)C2(C)CCN2C(=O)C2(c3ccc(Cl)cc3)CC2)c1 (configuration not stated) | -0.4 | 30.3* | · | · | · | -2.7 | -9.3
O=S(=O)(Nc1nc2ccccc2nc1NCC1CCCO1)c1cccs1 (configuration not stated) | 26.6 | 11.2 | 0.1 | 11.3 | 0.0 | 5.4 | ·
COc1cc([N+](=O)[O-])ccc1NC(=S)Nc1cccc(C(=O)O)c1 | 3.7 | 30.9* | -2.7 | 5.1 | -1.0 | 6.9 | -12.8
Cc1nc2c(nc1C)C(=O)c1ccccc1C2=O | 6.0 | 31.7* | · | · | · | -0.5 | 21.1
C=CCN(c1ccccc1OC)S(=O)(=O)c1cccc(C(=O)NCC(c2ccc(OC)cc2)N2CCCC2)c1 (configuration not stated) | -1.3 | -14.8 | · | · | · | -0.2 | ·
CC1(C)CC(=O)C=C(c2ccc(COC(=O)c3ccc(Br)cc3)cc2)C1=O | · | -4.7 | · | · | · | · | ·
O=C1/C(=N\S(=O)(=O)c2cccs2)C([n+]2ccc(CCCc3ccccc3)cc2)=C([O-])c2ccccc21 | 0.0 | -7.5 | 7.8 | 26.9 | -0.8 | -0.1 | ·
CCNC(=O)Nc1ccc2c(c1)C(=O)N(C)[C@H]1CC[C@@H](CC(=O)OC)O[C@H]1CO2 | · | -0.8 | · | · | · | · | ·
COc1ccc(N2CCN(c3nc(Cl)nc(N4CCOCC4)n3)CC2)cc1 | 4.1 | -1.1 | -1.0 | 4.2 | -1.1 | -2.6 | ·
Cc1cc2cc(C(c3nnnn3Cc3ccco3)N3CCc4ccccc4C3)c(=O)[nH]c2cc1C (configuration not stated) | 1.2 | 61.4* | 0.3 | -19.4 | -2.5 | 6.8 | -10.1
O=C(O)CN1C(=O)/C(=C\c2cc(Br)ccc2OCc2ccc(F)cc2)SC1=S | 12.7 | 31.3* | 10.4 | -2.4 | 6.5 | -1.2 | 24.9
Cc1cc(=O)[nH]c(N2CCN(Cc3ccccc3)CC2)n1 | -7.1 | 13.0 | 0.0 | 2.9 | -4.0 | 2.1 | ·
O=C(NNC(=S)Nc1ccc(Br)cc1)c1cccnc1 | 16.9 | 10.6 | 4.9 | -12.4 | 0.8 | -1.2 | ·
COc1ccc(Cl)cc1-c1cc(C(=O)NCc2cccs2)[nH]n1 | 1.8 | 7.8 | · | · | · | 0.6 | ·
CCOC(=O)[C@]12CCC=C1N(Cc1ccco1)C(=O)[C@H](CC(=O)NCCCOC)C2 | · | -5.6 | · | · | · | · | ·
CCOC(=O)Cc1cc(=O)n2[nH]cc(-c3ccc(Cl)cc3)c2n1 | 6.1 | -3.1 | -2.4 | 18.5 | 1.9 | 21.5 | ·
COC(=O)[C@@]1(C(C)C)N=C(c2cc(OC)c(OC)c(OC)c2)[C@]2(O1)C(=O)N(C)c1ccc(Cl)cc12 | · | 14.0 | · | · | · | · | ·
CCCCCCCCN1C(=O)[C@@H](CC(=O)NCCC(C)C)C[C@@]2(C(=O)OC)C1=C[C@H](COCc1ccccc1)O[C@@H]2C | · | 30.3* | · | · | · | · | 10.0
Cc1cccc2nc(-c3ccccc3)c(-c3ccc(CN4CCC5(CC4)CNc4ccccc45)cc3)nc12 | · | 24.4 | · | · | · | · | ·
CCOC(=O)CSc1nc2c(sc(=S)n2-c2ccc(CC)cc2)c(=O)[nH]1 | 33.0* | 35.3* | -1.4 | -24.8 | 1.4 | 2.6 | 22.7
O=C(Nc1ccc(OC(=O)c2cccs2)cc1)c1ccco1 | 5.3 | -29.6 | 1.4 | 20.4 | -4.4 | -1.3 | ·
Cc1[nH]nc2c1C(c1ccc(Br)cc1)N(Cc1ccccc1)C2=O (configuration not stated) | · | 0.1 | · | · | · | · | ·
CCc1ccccc1NC(=O)CNC(=O)c1cc(C2CC2)nn1-c1ccccc1 | 0.9 | 39.4* | · | · | · | 1.0 | -1.8
CCn1c(-c2ccco2)nc2ccccc21 | -10.2 | 4.9 | -3.2 | 9.6 | 1.2 | 16.5 | ·
Cc1cc(NS(=O)(=O)c2ccc(NC(=O)COc3c(C)cc(Br)cc3C)cc2)no1 | 16.4 | 30.9* | -5.1 | 12.5 | 4.3 | 1.8 | -10.7
SMILES | GDH-TPI inh | CCHF vOTU inh-1 | RecA splice inh | DUSP3 inh | SARS 3CLpro inh | FBA Mtb inh | CCHF vOTU inh-2
O=C1CC(N2CCCC2)=NC(=O)N1c1ccc(Br)cc1 | · | -2.0 | · | · | · | · | ·
COc1cc(OC)c([N+](=O)[O-])cc1/C=N/NC(=O)c1ccncc1 | 8.5 | 34.1* | -1.9 | 1.1 | 4.9 | -0.4 | 4.8
O=C(Cn1ncc2c3ccccc3n(Cc3ccc(F)cc3)c2c1=O)N1CCN(c2ncccn2)CC1 | 6.2 | 34.0* | 4.2 | 10.4 | 0.5 | 3.0 | -18.5
CCCCc1cc(=O)oc2c(CN(C)C)c(O)ccc12 | 27.7 | -295.1 | -78.2 | -0.6 | -3.2 | · | ·
CC(C)c1csc(CN2CCC(CO)(Cc3cccc(F)c3)CC2)n1 | -2.5 | -4.3 | 1.5 | 7.3 | 1.4 | -0.9 | ·
CCCCCCCCN1C(=O)[C@@H](CC(=O)NCC2CCCCC2)C[C@@]2(C(=O)OC)C1=C[C@H](COCc1ccccc1)O[C@@H]2C | · | 31.1* | · | · | · | · | -0.1
COc1ccc(OCC(=O)NNC(=O)C(=O)Nc2cc(OC)ccc2OC)cc1 | 11.8 | 34.8* | -2.7 | 3.7 | 5.5 | -0.9 | 2.8
O=C(Nc1ccc(C(=O)O)cc1)/C(=C\C=C\c1ccccc1)NC(=O)c1cccc(Br)c1 | 42.1* | 29.9* | 13.8 | -6.0 | 0.3 | -2.7 | 22.4
Cc1ccccc1Nc1c([N+](=O)[O-])cncc1[N+](=O)[O-] | 13.4 | 30.1* | 14.7 | 1.3 | 5.0 | -1.7 | -6.8
NS(=O)(=O)c1ccc2nc(NC(=O)Nc3ccc(F)cc3)sc2c1 | 7.7 | -12.9 | 0.8 | 0.0 | -4.3 | 3.9 | ·
CC(C)NC1=C(Cl)C(=O)c2ccccc2C1=O | 10.8 | 59.4* | 15.8 | -12.0 | -3.3 | -0.5 | 59.5*
CN(C)c1ccc(/C=C/c2nc3ccccc3c(=O)n2CCO)cc1 | 26.3 | 29.6* | -4.8 | 9.5 | -5.9 | -5.0 | -5.1
CCOC(=O)c1c(C)oc2c1c(C=NCc1ccccn1)c(O)c1ccccc12 | 6.6 | 63.1* | · | 17.0 | 3.5 | -1.7 | 23.7
O=[N+]([O-])c1cc2ccccc2c(O)c1O | 7.1 | 82.6* | · | · | · | 1.4 | -19.9
O=C(/C=C/c1ccco1)NC(=S)Nc1cc(-c2nc3ccccc3s2)ccc1Cl | 10.3 | 10.3 | · | 13.6 | -0.2 | 1.9 | ·
COc1ccc(-c2nc(-c3ccccc3)[nH]c(=O)c2C#N)cc1 | 0.9 | -3.2 | 0.2 | 17.7 | 3.7 | -2.1 | ·
CCOC(=O)C1CCN(C(=O)c2ccccc2)c2scc(-c3ccccc3)c2C1=O (configuration not stated) | -2.6 | 16.8 | · | · | · | 1.6 | ·
